PrP 5UTR inh – inhibition of PrP 5' UTR reporter expression. cell-based PrP 5' UTR mRNA reporter, plate reader. actives 0.35% (n = 340,000). inhibition, % (concentration not given with the values); in the data active means inhibition above about 52%; further: 0 = median of the neutral control wells
GDH-TPI inh – GDH-TPI coupling enzyme inhibitors, primary screen, artefact control for M. tuberculosis FBA inhibitor project, biochemical, absorbance, full deck; AID 588335, 2011; actives 1.2% (n = 360,000); inhibition, % at 4.8 µM; GDH-TPI coupled enzyme counterscreen, NADH absorbance; in the data active means inhibition above about 30%;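 further: 0% = DMSO wells and 100% = wells lacking the enzyme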
Mtb hypoxia inh – PubChem AID 1159583; M. tuberculosis hypoxia-regulated fluorescent reporter, fluorescence; fluorescence inhibition, % (no concentration beside the values); actives 0.1% (n = 300,000); in the data active means fluorescence inhibition mostly above about 23%, no sharp cut-off; inactive means mostly below about 17%
PrPC TRFRET – inhibitors of human cell surface prion protein PrPC, primary screen, cell-based, TR-FRET | Major prion protein (Homo sapiens), P04156 | TR-FRET read-out | inhibition, % at 13.8 µM | actives 0.43% (n = 370,000); in the data active means inhibition above about 24%; further: 0% = median of the test wells and 100% = reference compound wells
Mtb FBA inh – Mtb FBA enzyme inhibitors, primary screen, biochemical, fluorescence, strain H37Rv; purified M. tuberculosis FBA, fluorescence read-out; inhibition, % at 1 µM; AID 588726, 2011; actives 2.3% (n = 360,000); in the data active means inhibition above about 27%;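 further: 0% = vehicle and 100% = reference inhibitor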
Target sequence (P9WQA3 whole entry, looked up): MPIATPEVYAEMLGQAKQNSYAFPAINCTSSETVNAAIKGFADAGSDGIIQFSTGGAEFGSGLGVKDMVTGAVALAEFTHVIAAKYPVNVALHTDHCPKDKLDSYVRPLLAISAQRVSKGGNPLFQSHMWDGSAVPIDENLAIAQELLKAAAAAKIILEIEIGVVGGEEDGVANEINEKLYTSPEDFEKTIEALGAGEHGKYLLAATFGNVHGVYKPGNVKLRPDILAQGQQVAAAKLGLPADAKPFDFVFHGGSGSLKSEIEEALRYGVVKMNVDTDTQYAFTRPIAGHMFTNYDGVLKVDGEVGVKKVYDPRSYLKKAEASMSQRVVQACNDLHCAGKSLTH
Yp Topo-I inh – Yersinia pestis topoisomerase I inhibitors, primary screen, biochemical, cleavage product accumulation, plate reader, single point | DNA topoisomerase I (Yersinia pestis CO92) | Y. pestis Topo-I cleavage product accumulation | activity, % at 10 µM | actives 0.064% (n = 360,000) | AID 504884, 2011; in the data active means activity above about 50%, passing the limit was not always enough
PrP UTR cherry – prion 5' UTR mRNA inhibition, cherry-pick retest; shares compounds with PrP 5UTR inh; cell-based prion protein 5' UTR reporter, plate reader; inhibition, % at 2.5 µM; actives 48% (n = 1,100); in the data active means inhibition above about 54%
Active calls of the source: *; x = no result shown. The list is not random: actives were taken first. Their share in the collection is about 3.8%.

SMILES | PrP 5UTR inh | GDH-TPI inh | Mtb hypoxia inh | PrPC TRFRET | Mtb FBA inh | Yp Topo-I inh | PrP UTR cherry
O=C(NC1CC1)C1=CC(c2ccc(Br)cc2)CC(OCc2ccc(CO)cc2)O1 (stereo unspecified) | x | x | 17 | x | x | x | x
COc1ccc(NC(=O)C/C(C)=N/NC(=O)c2ccncc2)c([N+](=O)[O-])c1 | 54* | 12 | x | -16 | -5 | -7 | -17
CCOC(=O)NC1CCc2cc(OC)c(OC)c(OC)c2-c2ccc(SC)c(=O)cc21 (stereo unspecified) | 58* | 13 | x | -21 | -2 | 8 | 86*
COc1cc(/C=C/C(=O)O)ccc1OS(=O)(=O)c1c(C)c(C)cc(C)c1C | -19 | 6 | 12 | -11 | 2 | 14 | x
Cc1ccc(C(=O)Nc2ccc3ncccc3c2)cc1 | 56* | 0 | -6 | -1 | 9 | -7 | 31
C[C@@H]1O[C@@H](O[C@H]2C[C@@H](O)[C@]3(CO)[C@H]4[C@H](O)C[C@]5(C)[C@@H](C6=CC(=O)OC6)CC[C@]5(O)[C@@H]4CC[C@]3(O)C2)[C@H](O)[C@H](O)[C@H]1O | 92* | 4 | x | x | 0 | 2 | 90*
O=C(NN=Cc1ccccc1O)c1ccc2c(c1)OCO2 | x | x | -2 | x | x | x | x
Cc1cccc(C(=O)Nc2ccc(S(=O)(=O)N3CCOCC3)cc2)c1[N+](=O)[O-] | -1 | 12 | 7 | 7 | 2 | -3 | x
COc1ccc(C=NNC(=O)c2c(C)nc3ccccn23)cc1[N+](=O)[O-] | x | x | 2 | x | x | x | x
CC(=O)c1cccc(NC(=O)/C(=C/c2ccco2)NC(=O)c2ccco2)c1 | -23 | 20 | 11 | 0 | -2 | 0 | x
CC1OC(OC2C(O)CC(OC3C(O)CC(OC4CCC5(C)C(CCC6C5CCC5(C)C(C7=CC(=O)OC7)C(O)CC65O)C4)OC3C)OC2C)CC(O)C1O (stereo unspecified) | 94* | 4 | x | 2 | 1 | 18 | 86*
FC(F)(F)c1ccccc1-n1ccnc1 | 60* | -6 | 10 | -1 | 3 | -9 | 0
COC(=O)Cc1c(O)ccn(Cc2ccc(OC)c(OC)c2)c1=O | 63* | 0 | 5 | 2 | 3 | -2 | -8
Cc1ccc(C=CC(=O)NCCCc2ccccc2)cc1 | x | x | 7 | x | x | x | x
CCOc1cc(C=NNC(=O)C(=O)NC)cc(Br)c1O | x | x | 19 | x | x | x | x
O=C(NC1CCCCCCC1)C1c2ccccc2C(=O)N1Cc1ccco1 (stereo unspecified) | -23 | 2 | 7 | 8 | 3 | 15 | x
CCCc1cc(=O)oc2cc(C)cc(OCC(=O)NC3CCN(Cc4ccccc4)CC3)c12 | 4 | 6 | -6 | -5 | 23 | 10 | x
CCOC(=O)c1ccc(N/C=C/C(=O)c2ccc(OC)c(OC)c2)cc1 | -23 | 3 | 4 | 1 | 1 | 11 | x
O=c1c2ccccc2oc2cc(C#CC3(O)CCCCC3)ccc12 | 70* | 3 | -10 | 4 | 0 | 6 | 55*
CCOCCOC(=O)c1[nH]c2c(c1C)C(=O)CC(c1ccccc1)C2 (stereo unspecified) | 81* | -3 | 10 | 21 | -2 | -2 | 91*
COc1ccccc1N1C(=O)c2ccccc2NC1C(OC)OC (stereo unspecified) | -11 | 4 | 4 | 1 | 12 | 7 | x
CCN(CC)S(=O)(=O)c1ccc(C(=O)NCCc2ccccn2)cc1 | 78* | -1 | 9 | 6 | 2 | -13 | -14
O=C1NC(=O)C(=Cc2ccc(O)cc2)S1 | x | x | 11 | x | x | x | x
CC1C(=O)OC2C(O)C34C5OC(=O)C3(OC3OC(=O)C(O)C34C(C(C)(C)C)C5O)[C@@]12O (stereo partly specified) | x | x | 12 | x | x | x | x
C=CCN=C1NN=C(c2cc(C)n(CC=C)c2C)CS1 | 83* | 8 | 14 | -4 | -2 | -10 | 79*
SMILES | PrP 5UTR inh | GDH-TPI inh | Mtb hypoxia inh | PrPC TRFRET | Mtb FBA inh | Yp Topo-I inh | PrP UTR cherry
C=C1C2CCC3[C@]4(C)CC(OC5OC(CO)C(OS(=O)(=O)O)C(OS(=O)(=O)O)C5OC(=O)CC(C)C)CC(C(=O)O)C4CC[C@]3(C2)C1O (stereo partly specified) | x | x | 4 | x | x | x | x
NC(=NOC(=O)CCCOc1ccccc1)c1cccc([N+](=O)[O-])c1 | x | x | 5 | x | x | x | x
Cc1ccc(NC(=O)CCC(=O)NN=Cc2ccc(O)cc2)cc1 | x | x | 3 | x | x | x | x
Fc1ccc(-n2nnc(-c3cnc4ccccc4c3)n2)cc1 | 71* | -4 | 4 | -4 | -1 | 4 | 54*
CC(C)(C)OC(=O)C[C@@H]1C/C=C\C[C@H](CC(=O)N(CCO)Cc2ccccc2)C(=O)N[C@H](C(C)(C)C)COC1=O | 60* | 9 | x | -6 | 3 | 23 | 0
COc1ccccc1C(=O)NC(C)c1ccccc1 (stereo unspecified) | -4 | -2 | 0 | 8 | 1 | -6 | x
CCOc1ccc(OCc2cccc(C(=O)N3CCOCC3)c2)cc1 | 61* | 2 | 8 | 9 | 2 | -10 | 70*
CC1CCCN(c2ccc([N+](=O)[O-])cc2C(=O)c2ccccc2)C1 (stereo unspecified) | 61* | 10 | 12 | 7 | -7 | 22 | 80*
COc1ccc(C(Nc2ccccn2)c2oc(CO)cc(=O)c2O)cc1 (stereo unspecified) | 62* | 3 | -3 | -3 | 0 | 1 | -37
CCC1(O)C(=O)OCc2c1cc1n(c2=O)Cc2cc3c(N)cccc3nc2-1 (stereo unspecified) | 53* | 27 | x | -8 | -1 | 2 | 90*
CCOc1ccc(-n2c(C)cc(C=NNC(=O)CC(=O)NC3CCCCC3)c2C)cc1 | x | x | 6 | x | x | x | x
Cc1cccn2c(=O)c3cc(C(=O)NC4CCCCC4C)n(C)c3nc12 (stereo unspecified) | -16 | 0 | -3 | 5 | 13 | 1 | x
O=[N+]([O-])c1cccc2nc3ccccc3c(NCCCn3ccnc3[N+](=O)[O-])c12 | 87* | 17 | x | -13 | -1 | -9 | 95*
COc1cc(C(=O)N/N=C/c2sccc2C)cc(OC)c1OC | 36 | 24 | x | 11 | 0 | -1 | x
COc1ccc(NC(=O)C2CCCN(S(=O)(=O)c3ccc4c(c3)CCCN4C(C)=O)C2)cc1 (stereo unspecified) | -12 | 5 | 1 | 2 | 1 | 22 | x
COc1ccc(C(C)=O)cc1CSc1nc2cc(Cl)ccc2o1 | 57* | 8 | x | 6 | 3 | 15 | -62
COC(=O)[C@@]1(Cc2ccc(F)cc2)C2c3cc(C(=O)N(C)C)n(CCSCCO)c3CC2CN1C(=O)c1ccccc1 (stereo partly specified) | x | x | -10 | x | x | x | x
O=C(NCCc1ccccc1)c1ccc2c(c1)OCCCO2 | 92* | 4 | x | 9 | 5 | 12 | 91*
